# In PubChem BioAssay (EPA / NIEHS):
# A structure can be active in one record and inactive in another. Activity calls are given as the source filed them. The calls were made as follows: active = hit-call score of the fitted dose curve at least 0.9, where 1 is the maximum; inactive = score below 0.9.
# How the values were obtained:
# [1] = target: Transcriptional activator Myb (Homo sapiens) (UniProt P10242); experiment: ATG_Myb_CIS: Attagene CIS-FACTORIAL HepG2 Assay for human Myeloblastosis (Myb) Proto-Oncogene Transcription Factor (AID 2282986); settings: HepG2 Attagene CIS-FACTORIAL Myb reporter transcription; actives raise or lower the signal
# Sequence of Transcriptional activator Myb (Homo sapiens) (P10242 whole entry, looked up): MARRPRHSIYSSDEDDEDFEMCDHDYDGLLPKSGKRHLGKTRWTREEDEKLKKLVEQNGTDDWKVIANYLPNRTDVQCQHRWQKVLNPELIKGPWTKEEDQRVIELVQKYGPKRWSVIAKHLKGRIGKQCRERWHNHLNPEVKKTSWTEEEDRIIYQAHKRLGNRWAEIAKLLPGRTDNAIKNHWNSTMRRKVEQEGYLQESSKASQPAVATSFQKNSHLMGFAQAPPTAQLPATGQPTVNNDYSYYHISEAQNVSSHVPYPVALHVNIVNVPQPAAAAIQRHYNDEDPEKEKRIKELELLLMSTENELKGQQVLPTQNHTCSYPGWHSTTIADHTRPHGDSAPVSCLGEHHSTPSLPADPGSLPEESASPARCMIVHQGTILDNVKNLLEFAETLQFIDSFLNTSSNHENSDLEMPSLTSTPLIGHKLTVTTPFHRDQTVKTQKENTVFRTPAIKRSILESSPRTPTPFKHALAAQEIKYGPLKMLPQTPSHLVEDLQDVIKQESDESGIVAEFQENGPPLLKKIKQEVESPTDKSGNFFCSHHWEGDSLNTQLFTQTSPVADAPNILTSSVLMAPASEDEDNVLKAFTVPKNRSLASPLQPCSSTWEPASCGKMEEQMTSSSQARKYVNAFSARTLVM
# Outline: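 Steps: transfect HepG2 with cis-regulated reporter units; dose with chemical for 24 h; isolate RNA, reverse-transcribe, PCR-amplify and FAM-label reporter sequences; digest with HpaI; resolve by capillary electrophoresis. Activity fitted in both directions relative to DMSO.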
# [2] = target: Nuclear respiratory factor 1 (Homo sapiens) (UniProt Q16656); experiment: ATG_NRF1_CIS: Attagene CIS-FACTORIAL HepG2 Assay for human Nuclear Respiratory Factor 1 (NRF1) Orphan Gene (AID 2282987); settings: HepG2 NRF1 cis-element reporter, Attagene multiplex; actives raise or lower the signal
# Sequence of Nuclear respiratory factor 1 (Homo sapiens) (Q16656 whole entry, looked up, the tested form may be a part): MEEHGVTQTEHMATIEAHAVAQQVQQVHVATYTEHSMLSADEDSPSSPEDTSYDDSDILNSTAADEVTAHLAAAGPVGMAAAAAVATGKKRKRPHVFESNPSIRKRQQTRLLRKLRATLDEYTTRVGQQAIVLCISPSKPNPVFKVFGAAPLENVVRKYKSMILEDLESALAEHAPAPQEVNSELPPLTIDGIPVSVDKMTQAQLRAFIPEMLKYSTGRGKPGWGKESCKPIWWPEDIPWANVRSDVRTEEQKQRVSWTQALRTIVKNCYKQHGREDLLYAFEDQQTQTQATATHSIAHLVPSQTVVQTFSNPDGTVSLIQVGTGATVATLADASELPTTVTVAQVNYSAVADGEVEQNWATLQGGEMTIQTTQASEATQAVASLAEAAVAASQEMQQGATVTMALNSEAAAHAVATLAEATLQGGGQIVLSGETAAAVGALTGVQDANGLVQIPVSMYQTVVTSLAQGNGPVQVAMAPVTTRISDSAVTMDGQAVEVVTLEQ
# Outline: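 Fluorescence intensity of labelled reporter cDNA fragments, resolved by capillary electrophoresis, served as readout for NRF1 cis-element activity. Transiently transfected HepG2 cells were dosed for 24 hours; activity in either direction was fitted against DMSO negative control.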
# [3] = ATG_NFI_CIS: Attagene CIS-FACTORIAL HepG2 Assay for human Nuclear Factor I (NFI) (AID 2282989); settings: HepG2 cis-regulatory reporter, NFI response element transcription; actives raise or lower the signal
# Outline: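 Transient MRTU transfection of HepG2 → 24 h chemical dosing → total RNA, oligo(dT) RT → PCR, 6-FAM primer extension, HpaI cut → capillary electrophoresis. Endpoint fitted bidirectionally relative to DMSO.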
# [4] = target: Myc proto-oncogene protein (Homo sapiens) (UniProt P01106); experiment: ATG_Myc_CIS: Attagene CIS-FACTORIAL HepG2 Assay for human Myelocytomatosis (Myc) Proto-Oncogene Transcription Factor (AID 2282990); settings: HepG2, Attagene cis-reporter transcription factor activity; actives raise or lower the signal
# Sequence of Myc proto-oncogene protein (Homo sapiens) (P01106 whole entry, looked up): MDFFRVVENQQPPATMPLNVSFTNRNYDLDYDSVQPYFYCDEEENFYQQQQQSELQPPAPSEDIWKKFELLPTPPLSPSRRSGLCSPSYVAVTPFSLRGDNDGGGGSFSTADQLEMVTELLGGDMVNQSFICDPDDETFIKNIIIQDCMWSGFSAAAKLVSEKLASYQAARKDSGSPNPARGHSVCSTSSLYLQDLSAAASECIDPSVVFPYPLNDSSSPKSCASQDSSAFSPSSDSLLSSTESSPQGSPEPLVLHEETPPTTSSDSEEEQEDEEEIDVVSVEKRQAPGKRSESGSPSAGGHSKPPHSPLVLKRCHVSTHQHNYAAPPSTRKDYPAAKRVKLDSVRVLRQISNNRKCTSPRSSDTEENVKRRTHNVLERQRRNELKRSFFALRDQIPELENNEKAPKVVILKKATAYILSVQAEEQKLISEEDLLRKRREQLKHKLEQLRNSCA
# Outline: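 DMSO-normalised, bidirectionally fitted reporter mRNA signal. HepG2 cells transfected with cis reporter constructs, treated 24 h; transcripts detected by RT-PCR, 6-FAM primer extension and CE.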
# [5] = ATG_NF_kB_CIS: Attagene CIS-FACTORIAL HepG2 Assay for human Nuclear Factor Kappa B (NF-kB) (AID 2282991); settings: HepG2 Attagene cis-factorial NF-kB reporter mRNA; actives raise or lower the signal
# Outline: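 Endogenous transcription factor activity in HepG2 was captured via cis-regulated reporter constructs; after 24 h dosing, reporter mRNA was reverse-transcribed, amplified, fluorescently labelled and sized by capillary electrophoresis, with activity fitted bidirectionally relative to DMSO.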
# [6] = ATG_NRF2_ARE_CIS: Attagene CIS-FACTORIAL HepG2 Assay for human Nuclear Factor Erythroid 2 Related Factor 2 (NFR2) response to Antioxidant Response Elements (ARE) (AID 2282992); settings: HepG2 Attagene ARE/NRF2 reporter, transcription factor activity; actives raise or lower the signal;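 as to AC50: reporter mRNA level measured by RT-PCR and capillary electrophoresis fluorescence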
# Outline: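 Cis-factorial assay: transfected HepG2 reporter library, 24 h dosing, mRNA readout via RT-PCR/CE; DMSO-referenced bidirectional analysis.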
# [7] = ATG_Oct_MLP_CIS: Attagene CIS-FACTORIAL HepG2 Assay for human Octamer-Binding Transcription Factor (Oct) (AID 2282993); settings: HepG2 Attagene cis-factorial Oct reporter, mRNA; actives raise or lower the signal
# Outline: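 Transient MRTU transfection of HepG2 → 24 h compound treatment → RNA isolation, reverse transcription, PCR → 6-FAM primer extension, HpaI digest → capillary electrophoresis. Activity fitted both directions against DMSO.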
# [8] = target: Cellular tumor antigen p53 (Homo sapiens) (UniProt P04637); experiment: ATG_p53_CIS: Attagene CIS-FACTORIAL HepG2 Assay for human p53 Transcription Factor (AID 2282994); settings: HepG2 p53 cis-element reporter, Attagene mRNA; actives raise or lower the signal
# Sequence of Cellular tumor antigen p53 (Homo sapiens) (P04637 whole entry, looked up): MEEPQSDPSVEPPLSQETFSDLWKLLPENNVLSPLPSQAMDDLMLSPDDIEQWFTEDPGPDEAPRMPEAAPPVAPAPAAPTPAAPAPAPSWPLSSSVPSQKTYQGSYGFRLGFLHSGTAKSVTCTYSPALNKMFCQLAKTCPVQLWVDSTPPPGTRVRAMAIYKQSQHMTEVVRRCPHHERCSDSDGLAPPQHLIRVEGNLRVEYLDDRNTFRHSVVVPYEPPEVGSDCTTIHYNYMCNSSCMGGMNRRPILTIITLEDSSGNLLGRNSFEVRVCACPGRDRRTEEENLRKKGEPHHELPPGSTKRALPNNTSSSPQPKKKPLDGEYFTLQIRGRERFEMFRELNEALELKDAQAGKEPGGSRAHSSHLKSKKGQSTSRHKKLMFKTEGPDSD
# Outline: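 Using HepG2 hepatoma cells carrying cis-acting multiplexed reporters, mRNA induction is detected after a 24 h exposure. Gain- and loss-of-signal responses are fitted relative to DMSO-treated cells.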
# [9] = BSK_3C_TissueFactor: BioMAP Diversity Plus: 3C Assay for Tissue Factor Biomarker Activity (AID 2282997); settings: BioMAP 3C HUVEC, tissue factor biomarker readout; actives raise or lower the signal
# Outline: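 ELISA read-out of Tissue Factor levels on human umbilical vein endothelium collected 24 h after chemical dosing. Gain or loss of signal was fitted relative to DMSO.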
# [10] = BSK_3C_uPAR: BioMAP Diversity Plus: 3C Assay for Urokinase-type plasminogen activator receptor (uPAR) Biomarker Activity (AID 2282998); settings: BioMAP 3C HUVEC, uPAR biomarker ELISA; actives raise or lower the signal
# Outline: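 ELISA readout of uPAR on human vascular endothelium (umbilical vein primary cells), taken 24 h after chemical dosing. Increases and decreases are both fitted relative to DMSO vehicle.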
Compound,outcome [1],outcome [2],outcome [3],outcome [4],AC50 [5],AC50 [6],AC50 [7],outcome [8],AC50 [9],AC50 [10],outcome [5],outcome [6],outcome [9],outcome [10],AC50 [8],outcome [7],AC50 [4]
C=CC(=O)OCC(CC)(COC(=O)C=C)COC(=O)C=C,inactive,inactive,inactive,inactive,5.65 µM (active),1.65 µM (active),25.5 µM (active),inactive,1.5 µM (active),3.57 µM (active),,,,,,,
O=C(O)C=CC(F)(C(F)(F)F)C(F)(F)F,inactive,inactive,inactive,inactive,,,,inactive,,,inactive,inactive,inactive,inactive,,,
Oc1ccc(I)cc1,inactive,inactive,inactive,inactive,,67.3 µM (active),,inactive,,,inactive,,,,,,
FC(F)(F)c1ccc(Cl)cc1,inactive,inactive,inactive,inactive,,,,inactive,,,inactive,inactive,,,,,
C=CC(=O)OCC(F)(F)C(F)F,inactive,inactive,inactive,inactive,76 µM (active),50.3 µM (active),,,24.6 µM (active),,,,inactive,inactive,206 µM (active),,
CCOP(=S)(OCC)SCS(=O)(=O)CC,inactive,inactive,inactive,inactive,,,,inactive,,,inactive,inactive,inactive,inactive,,inactive,
[N-]=[N+]=[N-],inactive,inactive,inactive,,,,,inactive,,,inactive,inactive,inactive,inactive,,,100 µM (active)
O=[N+]([O-])c1ccccc1,inactive,inactive,inactive,inactive,,,,inactive,,,inactive,inactive,inactive,inactive,,,
O=P(Oc1ccccc1)(Oc1ccccc1)Oc1ccccc1,inactive,inactive,inactive,inactive,,28.5 µM (active),,inactive,27.3 µM (active),32.2 µM (active),inactive,,,,,,
c1ccc(OP(Oc2ccccc2)Oc2ccccc2)cc1,inactive,inactive,inactive,inactive,,,,inactive,,,inactive,inactive,inactive,inactive,,inactive,
O=C(O)C(F)(F)C(F)(F)C(=O)O,inactive,inactive,inactive,inactive,,,,inactive,,,inactive,inactive,inactive,inactive,,inactive,
CCCCN(CCCC)N=O,inactive,inactive,inactive,inactive,,,,inactive,,,inactive,inactive,inactive,inactive,,inactive,
N#C/C=C/c1ccccc1,inactive,inactive,inactive,inactive,,,,inactive,,,inactive,inactive,,,,,
COP(=O)(CCC(=O)NCO)OC,inactive,inactive,inactive,inactive,,,,inactive,,,inactive,inactive,inactive,inactive,,inactive,
O=C(O)C(F)(OC(F)(F)C(F)(F)C(F)(F)F)C(F)(F)F (stereo not given),inactive,inactive,inactive,inactive,,,,inactive,,,inactive,inactive,inactive,inactive,,inactive,
CCOP(=S)(OCC)SCSCC,inactive,inactive,inactive,inactive,,73 µM (active),,,,,inactive,,inactive,inactive,,inactive,
Nc1cc2c3c(c1)C(c1ccccc1)=N[C@@H](NC(=O)c1cccnc1)C(=O)N3CC2,inactive,inactive,inactive,inactive,,,52.9 µM (active),,,,inactive,inactive,inactive,inactive,,,
c1nc[nH]n1,inactive,inactive,inactive,inactive,,,,inactive,,,inactive,inactive,inactive,inactive,,inactive,
